Measurements as given in ChEMBL document CHEMBL3988442, “University of Dundee, Small-Polar-MMV Screening Library” (2021).
Screen size: about 48,000 compounds; about 13,000 (27%) showed an effect of 50% or more. The list shows a part of the results.

Tested on: Wolbachia pipientis
Test: Anti-Wolbachia Cell-Based Screen
Type: functional
Set-up: scale not given: in the data most compounds retested in dose-response had high values
Details: 5 µM

Row | SMILES | Percent Effect
1 | Cn1cc(CN2CCC(CCC(=O)NC3CC3)CC2)cn1 | -12.61%
2 | Cc1nc(CN2CCCC(Cn3cncn3)C2)no1 (stereo not drawn) | 79.74%
3 | CN(C)C(=O)C1CN(c2ccncn2)CCN(C2CCOCC2)C1 (stereo not drawn) | 126.1%
4 | CN(Cc1nnc2n1CCC2)C(=O)Cc1ccc2c(c1)OCCO2 | -1.07%
5 | O=C(NC1CCS(=O)(=O)C1)c1ccc(SCc2cscn2)cc1 (stereo not drawn) | -5.861%
6 | CC(C)CC(CCO)CNC(=O)N1CCCC1(C)C (stereo not drawn) | -11.2%
7 | CNC(=O)[C@H]1C[C@@H]2CN(S(=O)(=O)c3cccc(C)c3)C[C@@H]2N1C.O=C(O)C(F)(F)F | -8.978%
8 | COc1cccc(-c2cc(NCc3cscn3)n(C)n2)c1 | -6.796%
9 | Cc1nc(CN2C(=O)COC3(CCN(Cc4nccs4)CC3)C2C)cs1.O=C(O)C(F)(F)F (stereo not drawn) | -7.401%
10 | CCn1ncc2c1C(COC)CN(S(=O)(=O)C1CC1)C2 (stereo not drawn) | -7.886%
11 | CN1C(=O)C(C)(C)COc2cc(NS(=O)(=O)Cc3ccccc3)ccc21 | 11.42%
12 | Cn1c(NCC(=O)N2CCCC2)c(C#N)c(=O)n(C)c1=O | 6.318%
13 | Cc1nc2cc(O)nn2c(C)c1CCC(=O)NCc1cc(Br)cs1 | 111.2%
14 | COc1cc(N2CCc3ncnc(-c4cnn(C)c4)c3CC2)ncn1 | -4.032%
15 | CN1CCCC(NC(=O)c2ccc(C(=O)c3cc[nH]c3)cc2)C1 (stereo not drawn) | 107.5%
16 | CCOCCN1CCN(c2ccc(C#N)cn2)CC1 | 109.9%
17 | CCN(CC)C(=O)CCNC(=O)c1c[nH]c2ccc(OC)cc12 | 24.42%
18 | CCc1noc(CN2CCN(C(=O)c3ccccc3F)CC2)n1 | 117.4%
19 | Cc1cc(N2CCN(Cc3ccsc3)C(CCO)C2)nc(N)n1 (stereo not drawn) | 18.89%
20 | O=C(O)[C@@H]1CN(Cc2ccc(-c3cc[nH]n3)s2)C[C@H]1C1CC1 | 7.901%
21 | COc1ccccc1OCC(=O)N1C[C@@H]2CN(C)CCO[C@@H]2C1.O=C(O)C(F)(F)F | -10.13%
22 | CC(C)Cc1cc(-c2cc(-c3ccc[nH]3)nc(N)c2C#N)n[nH]1 | 126.8%

Row | SMILES | Percent Effect
23 | Cc1nc(-c2ccccc2)cc2nn(CC(N)=O)c(=O)n12 | 117.5%
24 | NC(=O)COc1ccc(CN2CCC(O)(CN3CCCCC3)C2)cc1Cl (stereo not drawn) | -2.336%
25 | O=C1C(Sc2cnn[nH]2)CCCN1c1ccccc1F (stereo not drawn) | -1.507%
26 | Cc1ccc(F)cc1S(=O)(=O)NCc1cccc(C(=O)N2CCCC2)c1 | 74.77%
27 | O=C(NCCNc1cnccn1)N1CC=C(c2ccccc2)CC1 | -24.03%
28 | CN(C)c1nccc(-c2cnc(N(C)C)[nH]c2=O)n1 | 117.9%
29 | CCC(NC(=O)c1cccc2cc[nH]c12)C(=O)N1CCOCC1 (stereo not drawn) | 1.714%
30 | CN1CCOCC12CCN(Cc1nccs1)CC2 | 7.326%
31 | CCCN1CCN(Cc2cc(Cl)cc(Cl)c2)[C@H]2CS(=O)(=O)C[C@H]21 | 3.846%
32 | Cn1c(NCCN2CCCCCC2)c(C#N)c(=O)n(C)c1=O | 6.229%
33 | CC(=O)N(C)c1nc(Cn2nnnc2C(C)(C)C)cs1 | 75.49%
34 | Cc1nn(C)cc1NC(=O)CC1CCN(C(=O)Cc2ccccc2)CC1 | 152.2%
35 | COc1ccccc1CN1CCN(CCN2CCOC2=O)CC1 | -7.896%
36 | Cc1cc(CN(C)C(=O)C2CCC(=O)N(CC3CCCCC3)C2)n[nH]1 (stereo not drawn) | 15.57%
37 | COCCn1/c(=N\C(=O)CN(C)S(C)(=O)=O)sc2cc(OC)ccc21 | -16.36%
38 | COC(=O)C(O)C1CCN(CCc2ccncc2)CC1 (stereo not drawn) | -5.946%
39 | CN(C)Cc1nc2c(o1)CN(C(=O)NCc1cccc(F)c1)C2.O=C(O)C(F)(F)F | -9.503%
40 | CCc1nc(CN2CCCN(C(=O)c3ccco3)CC2)cs1 | 109.2%
41 | COCC(=O)N1CCCN(c2ncnc3c2CCNCC3)CC1 | 1.266%
42 | Cn1ncc2c1C(COCC1CC1)CN(S(=O)(=O)C1CC1)C2 (stereo not drawn) | -3.815%
43 | CC(C)S(=O)(=O)NC(=O)c1cc(-c2cccc(Cl)c2)no1 | -50.72%
44 | COc1cc(C)c(CN2CCC3(CC2)[C@H](O)C[C@@H]3OCCN)cc1C | 3.65%

Row | SMILES | Percent Effect
45 | O=C(O)C(F)(F)F.O=C([C@@H]1CN(Cc2nccs2)C[C@H]2OCC[C@H]21)N1CCOCC1 | -26.11%
46 | COc1cc(CNC(=O)Nc2cc(C(F)(F)F)c[nH]c2=O)ccn1 | -10.71%
47 | c1cnn(CC2CN(Cc3noc(C4CC4)n3)CCO2)c1 (stereo not drawn) | -0.1842%
48 | Cc1cc(CN2CCN(CC(=O)NC3(C#N)CCCCC3)CC2)on1 | 3.175%
49 | Cc1nc(O)cc(CN2C[C@H](NC(=O)C3CCC3)[C@@H](C3CC3)C2)n1 | -31.53%
50 | COc1c(CNCc2ccc(C(=O)NC3CC3)cc2)c(C)nn1C.Cl | -2.896%
51 | Cc1noc(C(C)C)c1C(=O)NCC1CCCN1Cc1ccccc1 (stereo not drawn) | -8.242%
52 | CC(C)CC(O)C1CCN(C(=O)c2ccc(C(C)C)[nH]c2=O)CC1 (stereo not drawn) | -16.76%
53 | CN(C)Cc1ccnc(NS(=O)(=O)CCc2ccccc2)c1 | -12.88%
54 | Cc1cc(C)cc(CN2CCN(C(=O)C3CCC3)[C@@H]3CS(=O)(=O)C[C@@H]32)c1 | 5.878%
55 | Cc1nc(CNC(C)c2cccc(S(=O)(=O)N(C)C)c2)no1 (stereo not drawn) | -7.216%
56 | CN(C)C1COC2(CCN(S(=O)(=O)c3ccc(F)cc3)CC2)C1.O=C(O)C(F)(F)F (stereo not drawn) | -7.314%
57 | Cc1nc(Oc2ccccc2Cl)sc1C(=O)O | 98.65%
58 | CCCc1n[nH]c(C2CN(C(=O)c3cncnc3C)CCO2)n1 (stereo not drawn) | 104.8%
59 | Cc1ocnc1C(=O)N1CCCN(Cc2cscn2)CC1 | 126.9%
60 | CCc1cnc(N)nc1N(C)CCc1cnn(C)c1 | 112.4%
61 | Cc1n[nH]c(C)c1CNC(=O)N(Cc1ccccc1)CC(C)(C)O | -20.3%
62 | COCCN1CCC2(COCCN(Cc3ccc4c(c3)OCO4)C2)C1.O=C(O)C(F)(F)F.O=C(O)C(F)(F)F (stereo not drawn) | 1.486%
63 | COc1nn(C)c2c1CCCN(S(=O)(=O)c1cccc(F)c1)C2 | -2.811%
64 | CN(Cc1ccco1)Cc1ccccc1CNC(=O)c1ccc[nH]1 | 22.22%
65 | CCc1nc(C)c([C@H]2CN(C)C[C@@H]2C(=O)Nc2ccccc2F)[nH]1 | -8.421%
66 | O=C(c1ccc(=O)[nH]n1)N1CCCC(O)(CN2CCC(F)(F)CC2)CC1 (stereo not drawn) | 110.9%

Row | SMILES | Percent Effect
67 | CN(C)C[C@H]1OC[C@@H]2CCN(C(=O)NCc3cccc(F)c3)C[C@@H]21 | 12.45%
68 | Cc1nnc(SCC(=O)NCC(c2ccccc2Cl)N(C)C)s1 (stereo not drawn) | -0.8898%
69 | Cn1ccnc1-c1noc(NCc2ccccc2)n1 | -0.05664%
70 | COc1cc2c(cc1OC)CCN(C(=O)Cn1nc(C)cc1C)CC2 | 0.6612%
71 | CC(C)c1nccn1CC(=O)Nc1ccnn1C(C)C(C)C (stereo not drawn) | 205.7%
72 | CC(c1nnc(-c2cccs2)o1)N1CCn2c(nnc2C2CC2)C1 (stereo not drawn) | -4.966%
73 | CN1CCCCC(C2CCN(S(=O)(=O)c3cn(C)cn3)CC2)C1=O (stereo not drawn) | 106.2%
74 | Cc1ncsc1CCC(=O)NCc1cc2n(n1)CCN(C(=O)N(C)C)C2 | -5.05%
75 | CC(C)c1nsc(N2CCn3c(nnc3C(F)(F)F)C2)n1 | -8.607%
76 | COCCN1CC[C@@H]2O[C@H](COCc3csc(C)n3)CC[C@@H]21.O=C(O)C(F)(F)F | 5.526%
77 | CS(=O)(=O)N1CC2(CCN(Cc3ccccn3)C2)Cc2ccccc21 (stereo not drawn) | 111%
78 | CC(=O)N1CCCC(C(=O)NCc2noc(Cc3ccccc3)n2)C1 (stereo not drawn) | 10.7%
79 | COCc1cc(C[C@@H]2CC[C@H](O)[C@@H](CN(CC(C)C)CC(C)C)O2)no1 | -3.447%
80 | CO[C@@H]1CC[C@@H](N(C)C(=O)COc2ccc(F)cc2)[C@H]1O | -1.969%
81 | O=C(Nc1ccccc1)C1CCCN(C(=O)Cn2cncn2)C1 (stereo not drawn) | 9.271%
82 | CN(C)Cc1cc(-c2nccn2CCn2cccn2)ccc1O | -0.09991%
83 | COc1cc(C)ccc1OCc1nc(C(=O)N2CCCC2)co1 | 0.1288%
84 | O=S1(=O)C[C@@H]2[C@H](C1)N(Cc1cc(Cl)cc(Cl)c1)CCN2CC1CC1 | 5.878%
85 | Cc1cccc(-c2nnn3c2COC(CNS(=O)(=O)C2CC2)C3)c1 (stereo not drawn) | -1.824%
86 | Cc1cc(C[C@@H]2COC[C@@H]2NC(=O)CN2CCc3ccccc3C2)on1 | -17.37%
87 | CC(=O)N1CCC(C(=O)NCCc2c[nH]c3cc(C)ccc23)CC1 | 104%
88 | Cc1nc[nH]c1CN(Cc1ccc(F)cc1)C1CC(C)(C)NC(C)(C)C1 | 102.8%

Row | SMILES | Percent Effect
89 | CCc1ccc(OCC(O)CN2CCN(CC)CC2)cc1 (stereo not drawn) | 71.19%
90 | CC(Sc1nnnn1C1CCOCC1)C(=O)NC1CCCCC1 (stereo not drawn) | -2.14%
91 | COC(=O)c1sc(NCc2ccc(N3CCC(O)CC3)c(F)c2)nc1Cl | -2.093%
92 | CCc1nc(N)nc(NCCC(=O)NC2CCCCC2)c1C | 10.22%
93 | CN(C)C(=O)N1CCCC(C(=O)N(C)CCCc2cnn(C)c2)C1 (stereo not drawn) | 4.306%
94 | CC(=O)N[C@@H]1CN(C2CCN(c3cccc(Cl)c3)CC2)C[C@H]1C(C)C | 15.95%
95 | Cc1ccc(CNC(=O)Nc2nnc(C3CC3)s2)n1C | -14.35%
96 | CN1CCC2(C=C(C(=O)N3CCCC3)c3ccccc32)CC1.O=C(O)C(F)(F)F | -7.584%
97 | C[C@H]1CN2C[C@H](O)CC2CN1Cc1ccc2nccnc2c1.Cl (stereo partly drawn) | 75.9%
98 | Cc1ccnn1C(C)C(=O)Nc1cc(-c2ccncc2)[nH]n1 (stereo not drawn) | 16.43%
99 | CN(C)CCCNC(=O)c1ccnc(OCc2ccccc2)c1 | -11.72%
100 | CCc1noc(-c2cccc(C(=O)O)c2)n1 | 137.4%
101 | CCN1C(=O)C2(CCOCC2)c2cc(NC(=O)c3cnccn3)ccc21 | -0.09306%
102 | COc1c(NC(=O)N(C)CCOc2ccc(F)cc2)c(C)nn1C | -9.317%
103 | CC(=O)Nc1ccc(CNC(=O)CNCc2sc(C)nc2C)cc1 | -27.38%
104 | CN(C)C(C(=O)Nc1nccs1)c1c(F)cccc1Cl (stereo not drawn) | -1.745%
105 | O=C(CCN1CCCCC1c1cc2ccccc2[nH]1)N1CCOCC1 (stereo not drawn) | -12.84%
106 | COc1ccnc(N(C)Cc2c(C)noc2C)n1 | 0.6416%
107 | Cc1nnc(NC(=O)N2CCCCC2CCO)s1 (stereo not drawn) | -9.567%
108 | Cc1nn(C)cc1-c1cc(-c2cn(C)nc2C)n(CC(=O)NC2CC2)n1 | 89.98%
